Tgondii IFNg: blocks Toxoplasma gondii growth in the presence of IFN-gamma | Toxoplasma gondii growth in IFN-gamma-treated host cells; stronger effect = lower value | activity change, negative = inhibition, % (concentration not given with the values) | 3.8% of 69,000 active | AID 1259416; in the data active = activity change below about -70%, passing the limit was not always enough;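 note: host cells are HeLa cells infected with Toxoplasma gondii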
Hits are given with their value; 0 = inactive. The entries come from a sample that favours hits as a whole.

SMILES	Tgondii IFNg
CC(C)(C)[S@](=O)N1Cc2cc(C(=O)NCCN3CCCC3)nc(-c3cccc(-c4ccc(C#N)cc4)c3)c2[C@@H]1CCO	0
COc1ccc(-c2nc3c(s2)CN(S(=O)(=O)c2cc(C)cc(C)c2)CC3)cc1OC	-125
CCCCNC(=O)c1ccc(-c2ccccc2CO)o1	0
CN(C)Cc1cn(CC[C@@H]2CC[C@@H](NC(=O)Cc3cccnc3)[C@H](CO)O2)nn1	0
COc1cccc(-c2nc3c(s2)CN(S(=O)(=O)c2ccc(C)c(C)c2)CC3)c1	-104
O=c1c(O)cccc2cc(O)c(O)c(O)c12	0
CS(=O)(=O)N1CCCC12CCCN(C(=O)C1CCCO1)C2 (stereo not given)	0
COCCN(C)C(=O)C1CC2(CO1)CN(Cc1ccc(OC)cc1)c1ccccc12 (stereo not given)	0
O=C(NCCc1ccncc1)[C@@H]1[C@@H](CO)[C@@H]2Cn3c(ccc(-c4ccccc4)c3=O)[C@@H]2N1C(=O)C1CC1	0
OC1(c2cccnc2)CCN(c2ncc(-c3cccs3)c(-c3cccnc3)n2)CC1	0
CN1CCN(C(=O)c2cc3ccc(-c4ccccc4)cn3c2-c2cocn2)CC1	0
C=CCO[C@@H]1CC[C@@H]2[C@H]1OCCN2C(=O)C1=CCCCC1	0
CC(=O)N[C@H]1C[C@@H](c2ccc(S(C)(=O)=O)cc2)O[C@@H](C2CCCCC2)C1	0
CS(=O)(=O)N1CCC2(CC1)COCCN(c1ncccn1)C2	0
CCN1c2cc(C)ccc2-n2cccc2C12CCN(C(=O)Nc1cccc(Cl)c1C)CC2	0
COc1ccc(NC(=O)c2nnn(Cc3nc(-c4ccccc4)oc3C)c2C)c(OC)c1	0
O=C(NCCc1csc(-c2cccc(F)c2)n1)C(=O)Nc1ccccc1	0
O=C(Cn1c(=O)ccc2cc(S(=O)(=O)N3CCCC3)ccc21)N1CCC2(CC1)OCCO2	0
O=C(O)CSc1nc(Nc2ccccc2)nc(N2CCOCC2)n1	0
Cc1ccc(N2CC[C@@H]3[C@@H]2CCN3C(=O)c2occc2C)nn1	0
Clc1ccc2c(c1)N=C(N1CCNCC1)c1ccccc1N2	0
Cc1nc(-c2ccc3c(c2)OCO3)cc(C(C)C)n1	-72.3
COCC1CN(Cc2cc(C)on2)Cc2c1cnn2CC1CC1 (stereo not given)	0
Cc1nc2nnc3ccc(C(=O)N(C)C)cc3c2n1-c1ccccc1	0
C[C@H](CO)N1C[C@H](C)[C@H](CN(C)S(=O)(=O)c2ccc(Cl)cc2)OCCCC[C@H](C)Oc2ccc(NC(=O)Nc3ccc(C(F)(F)F)cc3)cc2C1=O	0
SMILES	Tgondii IFNg
O=C(O)c1cccnc1Nc1cccc(C(F)(F)F)c1	0
Cc1ccc(-c2noc(-c3c(O)c4cc(F)ccc4n(C)c3=O)n2)c(C)c1	0
O=C(Nc1cccc(-c2cc3ccccc3oc2=O)c1)c1ccc(Br)o1	0
CNC(=O)Cn1cc(-c2cccc3ccnn23)cn1	0
CCN(CC)CCN(Cc1ccc(-c2ccc(C(F)(F)F)cc2)cc1)C(=O)Cn1c(SCc2ccc(F)cc2)nc(=O)c2c1CCC2	-76
COc1ccc(C(=O)/C=C2/c3ccccc3CC(C)(C)N2C)cc1	0
Cc1ccc2c(c1C)-n1cccc1C1(CCN(C(=O)Cc3ccccc3)CC1)N2	0
Cn1cccc1/C=C1\C(=O)NC(=O)c2ccccc21	0
CC(C)CNC(=O)C1=NOC2(CCN(Cc3ccc(C(C)C)cc3)C2)C1 (stereo not given)	-82
CCc1cccc(NC(=O)c2nc(Nc3ccccc3)c3ccccc3n2)c1	-72.1
CSc1ccc2c(c1)C(N1CCN(C)CC1)Cc1ccccc1S2 (stereo not given)	-76.9
O=S(=O)(Cc1noc(-c2ccsc2)n1)c1ccccn1	0
Cc1cc(C)c2c(=O)n(Cc3nc(-c4ccccc4Cl)oc3C)c(=O)n(-c3ccccc3)c2n1	0
Cc1ccc(-c2nc3c(s2)CN(S(=O)(=O)c2ccccc2C)CC3)cc1	-90
Cc1cc(NC(=O)N2CCC3(CC2)CC(=O)c2ccccc2O3)ccc1Br	-75
C/C(=C\c1ccco1)CN1CCOC(CCNS(C)(=O)=O)C1 (stereo not given)	0
NC(=O)c1ccc[n+]([C@@H]2O[C@H](COP(=O)(O)OP(=O)(O)OC[C@H]3O[C@@H](n4cnc5c(N)ncnc54)[C@H](O)[C@@H]3O)[C@@H](O)[C@H]2O)c1	0
CN(C)c1cncc(-c2cccc(-n3cccn3)c2)n1	0
O=C1CC(C(=O)Nc2ccc(Br)cc2)N=C(N2CCOCC2)N1 (stereo not given)	0
C1=C/COCc2cc(ccc2OCCN2CCCC2)Nc2nccc(n2)-c2cccc(c2)COC/1	-85
N#Cc1ccc(N2CC3(CCN(c4nccs4)C3)CC2=O)cc1 (stereo not given)	0
O=C(NCc1ccc2c(c1)OCO2)c1c(O)c2cccnc2[nH]c1=O	0
Cc1ccc(S(=O)(=O)NCCc2csc(-c3ccc(Cl)cc3)n2)cc1	0
COc1cccc(NC(=O)Nc2ccc3c(c2)C(=O)N(C)C[C@H](OC)[C@H](C)CN[C@@H](C)CO3)c1	0
Cc1ccccc1NC(=O)c1nnn(Cc2nc(-c3ccc(OC(C)C)cc3)oc2C)c1C	0
SMILES	Tgondii IFNg
CN(C)CC1(O)CCN(C(=O)c2cc(C3CC3)[nH]n2)C1 (stereo not given)	0
Cc1c(C)c(C)c(C(=O)CCc2cccc(NC(=O)C3CCC3)c2)c(C)c1C	-91.6
COc1ccc(S(=O)(=O)N2CCCC3(CCc4ccccc4O3)CC2)cc1NC(C)=O (stereo not given)	0
O=C(Nc1cccnc1)c1ccnn1-c1ccc2ccc(-c3cccnc3)cn12	0
Cc1cccc(-c2nc(Cn3nnc(-c4nc(-c5ccccc5Cl)no4)c3C)c(C)o2)c1	0
Cc1cccc(-c2nnc(-c3nc(NCc4ccccc4)c4ccccc4n3)o2)c1	-107
Cc1cc(C)c2cc(C(=O)Nc3ccc(OC(F)(F)F)cc3)[nH]c2c1	0
O=C(Cc1ccc(F)cc1)N1CCC2(CC1)COCCN(c1ncccn1)C2	0
Cc1ccc(NC(=O)CS(=O)CC(=O)N2CCN(c3ccccc3)CC2)cc1 (stereo not given)	0
c1cnc(-c2cnc(NCCN3CCOCC3)nc2[C@H]2CCCO2)cn1	0
CCCNC(=O)N(C)C[C@@H]1Oc2cc(C#C[C@@H](C)O)ccc2S(=O)(=O)N([C@@H](C)CO)C[C@@H]1C	0
COc1cc(C)ccc1C(=O)N1CCC(Cn2cc(C3CC3)nn2)CC1	0
Cn1ccnc1-c1cnc(NCc2ccccn2)nc1-c1ccco1	0
CCc1csc(CNC2CCc3ccc(OC)cc3C2)n1 (stereo not given)	0
CCS(=O)(=O)N1CCc2cc(OC)c(OC)cc2C1c1ccc(OC)c(OC)c1 (stereo not given)	0
C[C@@H](Oc1cc(-c2cnn(C3CCNCC3)c2)cnc1N)c1c(Cl)ccc(F)c1Cl	-78
CCOc1ccccc1NC(=O)CSc1ccc(Cl)cc1	0
Cc1ccc(C)c(NC(=O)Cn2ncc3c(N4CCCCCC4)ncnc32)c1	0
CCOC(=O)c1cc(C2CC2)nc2c1c(=O)n(Cc1nc(-c3ccccc3)oc1C)c(=O)n2C	0
Cn1ccnc1SCCn1ccnc1-c1ccncc1	0
COc1cccc(-c2ccc(C3[C@@H]4CN(Cc5ccccn5)C[C@H]3N4)cc2)c1 (stereo not given in full)	0
O=C(Cn1ncc2c(N3CCCCC3)ncnc21)Nc1cccc(Cl)c1	0
O=C(Cn1ncc2c(N3CCOCC3)ncnc21)NCc1ccccc1Cl	0
COc1ccccc1-c1nc(Cc2noc(-c3ccc(F)cc3)n2)c(C)o1	0

Screening results from PubChem.
